Test results: PubChem BioAssay AID1851 (National Center for Advancing Translational Sciences (NCATS), 2009)
Among all 16,000 compounds or so, about 4,000 (25%) were called active. Not shown: some 26% with an inconclusive outcome. Calls come from the whole dose curve; as a rule, active = well fitted curve in the direction sought with a large enough effect; inconclusive = small, poorly fitted or top-dose-only effect, or effect the other way; inactive = no such curve, though single readings can be large or run the other way. These entries were drawn from the full list.

target: Cytochrome P450 2C9 (Homo sapiens) (UniProt P11712); assay: Cytochrome panel assay with activity outcomes; settings: recombinant CYP, pro-luciferin dealkylation, luminescence, p450-cyp2c9; series mostly up to 57.1 µM; activity, negative = inhibition: at the top concentration
% is set by controls: 0 for no effect and ±100 for the full control effect.

Chain of Cytochrome P450 2C9 (Homo sapiens) (P11712 whole entry, looked up): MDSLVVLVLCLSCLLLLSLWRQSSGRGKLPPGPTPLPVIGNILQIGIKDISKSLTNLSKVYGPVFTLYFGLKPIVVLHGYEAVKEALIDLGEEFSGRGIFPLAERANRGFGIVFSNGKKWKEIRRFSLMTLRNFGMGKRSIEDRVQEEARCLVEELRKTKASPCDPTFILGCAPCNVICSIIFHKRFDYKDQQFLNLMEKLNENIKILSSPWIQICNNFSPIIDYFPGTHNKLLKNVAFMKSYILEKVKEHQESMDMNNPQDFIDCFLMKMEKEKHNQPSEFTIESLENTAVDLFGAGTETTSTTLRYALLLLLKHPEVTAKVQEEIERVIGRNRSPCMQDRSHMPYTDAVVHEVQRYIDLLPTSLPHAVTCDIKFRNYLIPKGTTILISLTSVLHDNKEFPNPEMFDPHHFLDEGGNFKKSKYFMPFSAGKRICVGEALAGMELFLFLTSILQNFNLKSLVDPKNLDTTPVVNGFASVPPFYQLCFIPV

Compound	activity, negative = inhibition	AC50
N#Cc1cccc(-c2nccc(-n3ccnc3)n2)c1	5.77% [at 2.29 µM] (inactive)	–
Cc1ccc(Sc2nc(C)cc(C)c2S(C)(=O)=O)cc1	–	3.55 µM (active)
Nc1nc2c(nc(Br)n2[C@@H]2O[C@H]3COP(=O)(O)O[C@@H]3[C@H]2O)c(=O)[nH]1	-6.44% (inactive)	–
C[C@@H](CC(=O)O)[C@@H](N)C(=O)O	-21.2% (inactive)	–
O=c1[nH]c2cc([N+](=O)[O-])c([N+](=O)[O-])cc2[nH]c1=O	2.55% (inactive)	–
COc1cccc(Cn2c(=O)cnc3cnc(N(C)C)nc32)c1	–	12.6 µM (active)
CN1CCN(c2ncc3ncc(=O)n(C[C@H]4CCCO4)c3n2)CC1	-1.28% (inactive)	–
COc1ccc(CCN2CC34C=CC(O3)C(C(=O)NCc3ccccc3)C4C2=O)cc1OC (configuration not stated)	-25.5% (inactive)	–
Cc1ccc(SCc2ccc(C(=O)NCc3ccncc3)cc2)cc1	–	0.0126 µM (active)
CSc1ccc(CNc2ccc(Cl)cc2)cc1	–	6.31 µM (active)
O=C1CC(c2ccc3c(c2)OCO3)Sc2nc3ccccc3n21 (configuration not stated)	–	3.16 µM (active)
CCNc1ncc2nc(CCc3ccccc3)c(=O)n(Cc3cccc(OC)c3)c2n1	-28.8% (inactive)	–
CCN1C(=O)[C@H]2[C@H]3[C@H](O)[C@H](O)C/C(=N/OCC[C@H]4C=C[C@H](OC(C)=O)[C@@H](COC(C)=O)O4)[C@@H]3CC[C@@H]2C1=O	-15% [at 11.4 µM] (inactive)	–
CCOc1cc(C)c(S(=O)(=O)Nc2ccc3cn[nH]c3c2)cc1C	–	2.82 µM (active)
COc1cccc(-c2nc(NCc3ccccc3)c3ccccc3n2)c1	–	1.26 µM (active)
Cc1ccccc1-n1ncc2c(SCC(=O)N3c4ccccc4CC3C)ncnc21 (configuration not stated)	–	10 µM (active)
CCCCCC(=O)O[C@H](CC(=O)O)C[N+](C)(C)C	-7.97% (inactive)	–
O=C(CCc1nc2ccccc2c(=O)[nH]1)OCC(=O)N1CCN(S(=O)(=O)c2ccccc2)CC1	8.87% (inactive)	–
COc1cc(NC(=O)c2ccc(COCC(F)(F)F)cc2)cc(OC)c1OC	22.1% (inactive)	–
CCCC[C@H]1C[C@@H]1[C@@H]1N(P(=O)(c2ccccc2)c2ccccc2)C[C@@](O)(c2ccccc2)CC12CC2	-27.2% (inactive)	–
COc1cccc(-c2cc(C(F)(F)F)n3ncc(S(=O)(=O)c4ccccc4)c3n2)c1	-9.21% (inactive)	–
COCC(=O)Nc1c(I)c(C(=O)NC[C@@H](O)CO)c(I)c(C(=O)N(C)C[C@@H](O)CO)c1I	-13.9% [at 25.6 µM] (inactive)	–
O=S(=O)(c1ccccc1)N1CCC2(CCCN(C(c3ccccc3)c3ccccc3)C2)CC1	-16.2% (inactive)	–
CCN1C(=O)[C@H]2[C@@H]3[C@H](O)C=CC(=O)[C@H]3CC[C@H]2C1=O	17.9% [at 11.4 µM] (inactive)	–
OC(Cc1nc2ccccc2[nH]1)c1ccccc1Cl (configuration not stated)	–	14.1 µM (active)
CN1CCCC2(CCN(S(=O)(=O)c3ccccc3)CC2)C1	-4.86% (inactive)	–

Compound	activity, negative = inhibition	AC50
CC(C)(C)N1C(=O)[C@H]2[C@@H]3[C@H](O)C=CC(=O)[C@H]3CC[C@H]2C1=O	3.18% [at 11.4 µM] (inactive)	–
Cc1ccc(C)c(NC(=O)C2CC(O)CN2C(=O)OC(C)(C)C)c1 (configuration not stated)	17.3% (inactive)	–
CON(c1nc(N(C)C)nc(N(C)C)n1)S(=O)(=O)c1ccccc1Cl	–	11.2 µM (active)
CCOC(=O)CCCNC(=O)CCCNC(=O)C(c1ccccc1)c1ccccc1	-21.3% (inactive)	–
CCOC(=O)Cn1nnc2c(sc3nc4c(c(-c5ccc(Cl)cc5)c32)CCC4)c1=O	–	12.6 µM (active)
Cc1noc(C)c1-c1ccc2ncnc(N(C)C)c2c1	10.9% [at 2.29 µM] (inactive)	–
CCCCOc1ccc(CC(=O)NO)cc1	-15.6% [at 25.6 µM] (inactive)	–
COc1ccc(N=Cc2ccc(CNS(=O)(=O)c3ccc(Cl)cc3)o2)cc1	-5.91% (inactive)	–
COC(=O)C1=C(CSc2nncn2C)NC(=O)NC1c1ccc(F)cc1 (configuration not stated)	-23.8% (inactive)	–
NNc1nncc2ccccc12	–	inactive
O=C(c1cnccn1)N1CCC2(CC1)CCN(c1ccccc1)CC2	3.2% (inactive)	–
O=C(O)CNc1ccc(C(=O)O)cc1	3.72% [at 11.4 µM] (inactive)	–
COC(=O)c1[nH]c2ccc(Br)cc2c1NC(=O)CN1CCN(C2CCCCC2)CC1	-5.13% (inactive)	–
NC(=O)[C@H]1CC2(CC(c3cccc(NC(=O)c4ccccc4)c3)=NO2)CN1C(=O)[C@H]1CCC(=O)N1 (some centres not stated)	-2.82% (inactive)	–
COc1cccc(Nc2ncc3nc(C)c(=O)n(CCC#N)c3n2)c1	-1.51% (inactive)	–
S=C(S)O[C@@H]1C[C@@H]2C[C@H]1[C@@H]1CCC[C@H]21	–	3.98 µM (active)
C[C@@]1(C(NC(=O)Cc2ccc(C(F)(F)F)cc2)c2ccc(-c3ccccc3)cc2)C[C@H]1C1CCCCC1 (some centres not stated)	13.5% (inactive)	–
O=C(NCC1CCCO1)/C(=C\c1ccco1)NC(=O)c1ccccc1 (configuration not stated)	-11.4% (inactive)	–
O=C(c1cccc(F)c1)N1CCC2(CC1)CN(c1ccc(-c3ccccc3)cc1)C2	-14% (inactive)	–
Cc1noc(C)c1-c1cncnc1NCc1ccccc1	18.5% [at 2.29 µM] (inactive)	–
COc1ccc2nc(N)sc2c1	-0.783% (inactive)	–
O=C(NOC(=O)c1cc(Br)ccc1Cl)c1cccs1	-29.8% (inactive)	–
CCSC1=C(C#N)C2(CCCCC2)C(C#N)=C(N)N1	–	2.82 µM (active)
O=C1CC(c2ccc(F)cc2)Cc2nc(NCC3CCCO3)ncc21 (configuration not stated)	–	12.6 µM (active)
COC(=O)c1cc(OC)c(OC)cc1NC(=S)N1CCCCC1	-15.7% (inactive)	–
CCN(CC)CCOc1ccc2nc(N(C)C)sc2c1	-10.8% (inactive)	–

Compound	activity, negative = inhibition	AC50
Cc1nn(S(=O)(=O)c2cccs2)c(C)c1Sc1ccc([N+](=O)[O-])cc1	–	4.47 µM (active)
CNc1cc(-c2ccccc2C(F)(F)F)ncn1	22.5% [at 2.29 µM] (inactive)	–
Cc1cn(CC[C@H](N)C(=O)O)c(=O)[nH]c1=O	23.1% [at 11.4 µM] (inactive)	–
COC(=O)C1=C(C)OC(N)=C(C#N)C1c1cc(OC)ccc1OC (configuration not stated)	–	5.01 µM (active)
Cc1c(NC(=O)C(C)N2C(=O)c3ccccc3C2=O)c(=O)n(-c2ccccc2)n1C (configuration not stated)	–	inactive
COCCn1c(=O)cnc2cnc(Oc3ccccc3)nc21	-24.6% (inactive)	–
O=C(c1csnn1)N1CCC2(CCN(Cc3nccs3)CC2)CC1	2.1% (inactive)	–
COc1ccccc1N1CCN(Cc2cc(=O)n3ccsc3n2)CC1	32.3% (inactive)	–
COc1ccccc1CCn1c(=O)c(-c2ccccc2)nc2cncnc21	–	5.01 µM (active)
COc1ccccc1CN1CC[C@@]2(CCCN(S(=O)(=O)c3ccccc3)C2)C1	-6.93% (inactive)	–
CC(=O)c1cc(NC(=O)c2ccccc2)c(=O)oc1/C=C/N(C)C	-16.5% (inactive)	–
O=C(Nc1cccc(NC(=O)N2CCN(c3ccccc3)CC2)c1)N1CCN(c2ccccc2)CC1	–	7.94 µM (active)
Cc1ccc(C(=O)NCCNc2ccc(Cl)cc2[N+](=O)[O-])o1	–	10 µM (active)
O=C(O)c1nc(-c2ccccc2)[nH]c1C(=O)O	-21.7% [at 11.4 µM] (inactive)	–
COCCN(C(=O)Nc1ccc(OC)cc1OC)C1CCN(C(C)=O)CC1	-16.3% (inactive)	–
CCOc1ccccc1CNCCN1CCOCC1	6.96% (inactive)	–
Cc1ccc(NC(=O)c2ccc(CSc3nnc(-c4ccncc4)n3C)cc2)cc1	-29.8% (inactive)	–
O=C(Oc1ccc2c(c1)CN(Cc1ccccc1)CO2)c1ccccc1	-0.387% [at 11.4 µM] (inactive)	–
Cc1ccccc1C(=O)Oc1ccc(Br)cc1C(=S)N1CCCC1	–	11.2 µM (active)
O=C(CCn1c(=S)[nH]c2ccccc2c1=O)NCCCN1CCOCC1	-1.93% (inactive)	–
CCCC1(C)Nc2ccccc2-c2nc3ccccc3n21 (configuration not stated)	–	3.98 µM (active)
COc1ccc(N2C(=O)CC(S/C(N)=N/N=C(\C)c3cccs3)C2=O)cc1 (configuration not stated)	–	3.98 µM (active)
CCOC(=O)C1=C(O)C(=O)N(Cc2ccccc2)C1	–	3.98 µM (active)
S=c1c2[nH]cnc2ncn1CCSc1ncnc2nc[nH]c12	-0.398% [at 11.4 µM] (inactive)	–
CCCCN(C)CCCNC(=O)c1ccc(N2CCCC2=O)cc1	-14.3% (inactive)	–
CS(=O)(=O)N1CCC2(CC1)CN(c1ncccn1)C2	21.2% (inactive)	–

Compound	activity, negative = inhibition	AC50
C/C(=N/S(=O)(=O)c1ccc(Cl)c(Cl)c1)OCC(C)(C)C	6.28% [at 11.4 µM] (inactive)	–
COc1ccc(Oc2ncc3nc(C)c(=O)n(C)c3n2)cc1	7.96% (inactive)	–
CN1CCN(c2ncc3ncc(=O)n(Cc4ccc(F)cc4)c3n2)CC1	–	inactive
N[C@H](C(=O)O)c1ccc(C(=O)O)cc1	-2.88% (inactive)	–
CN1CCCN(C2C3CC4CC(C3)CC2C4)CC1 (configuration not stated)	-1.21% (inactive)	–
C[C@@H](CN1CCC(Cc2ccccc2)CC1)[C@@H](O)c1ccc(O)cc1	-1.94% (inactive)	–
COc1ccccc1CCn1c(=O)c(-c2ccc(F)cc2)nc2cncnc21	–	3.98 µM (active)
c1ccc(-c2noc(-c3ccc4ccccc4c3)n2)cc1	-19.2% (inactive)	–
CCN(c1ccc(NC(=O)COC(=O)c2ccc3ccccc3n2)cc1)C(C)C	–	20 µM (active)
OCCNc1nc(NCCC2=CCCCC2)nc(N2CCOCC2)n1	–	14.1 µM (active)
Cc1cc(Nc2ccccc2)nc(N)n1	-3.06% (inactive)	–
N#Cc1ccccc1-c1cncnc1NCc1cccnc1	12.7% [at 2.29 µM] (inactive)	–
CC(=O)OC[C@@H]1O[C@H](C/C=N\O[C@@H](C)CN2CCCc3nc(C)c(C)cc32)C=C[C@@H]1OC(C)=O	-0.762% [at 11.4 µM] (inactive)	–
CCC(=O)c1ccc(OCC(O)CN(CCc2ccccc2)Cc2ccccc2)cc1 (configuration not stated)	–	3.16 µM (active)
Cc1nn(-c2nc3ccccc3[nH]2)c(N)c1-c1ccc(Cl)cc1	–	3.98 µM (active)
CCCOc1ccc(C(=O)NNC(=S)NC(=O)CC)cc1	-24.3% (inactive)	–
Cn1c(=O)c(-c2ccc(F)cc2)nc2cnc(Oc3ccccc3)nc21	13.7% (inactive)	–
OC[C@@H](O)CNc1ncnc2ccccc12	23.8% [at 11.4 µM] (inactive)	–
CSc1cc2c(cc1C(F)(F)F)N(C(=O)Nc1cccnc1)CC2	–	0.00631 µM (active)
S=c1nc[nH]c2c1ncn2Cc1ccco1	1.4% [at 11.4 µM] (inactive)	–
CN(C)c1ncc2nc(-c3cccs3)c(=O)n(C[C@H]3CCCO3)c2n1	6.79% (inactive)	–
Cc1cc2nc(-c3ccc(SCC(=O)N4CCc5ccccc54)nc3)[nH]c2cc1C	–	3.55 µM (active)
Cc1cccc(NC(=O)C2(c3ccccc3)CC2(Cl)Cl)c1 (configuration not stated)	–	2 µM (active)
Cc1nc(CN2CCCCC2)c(O)c(=O)[nH]1	7.96% [at 11.4 µM] (inactive)	–
